Data as given in the supplement of paper PMC9446081.
± gives the standard deviation of the averaged measurements.

What follows are compounds tested against MurC (UniProt C4ZRI6) (assay: relative enzymatic activity vs untreated control (fraction); higher = less inhibition). Conditions: 100 µM; incubation time: 2 h at 37 C.
Experimental: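 In vitro enzymatic inhibition assays (ProFoldin kits) for 12 purified essential E. coli enzymes or complexes, each treated with 218 active antibacterial compounds at 100 µM for 2 h at 37°C. Read-outs were fluorescence or absorbance (phosphate detection, dye binding), converted to activity via standard curves and expressed relative to untreated DMSO controls.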

Sequence of MurC (C4ZRI6 whole entry, looked up): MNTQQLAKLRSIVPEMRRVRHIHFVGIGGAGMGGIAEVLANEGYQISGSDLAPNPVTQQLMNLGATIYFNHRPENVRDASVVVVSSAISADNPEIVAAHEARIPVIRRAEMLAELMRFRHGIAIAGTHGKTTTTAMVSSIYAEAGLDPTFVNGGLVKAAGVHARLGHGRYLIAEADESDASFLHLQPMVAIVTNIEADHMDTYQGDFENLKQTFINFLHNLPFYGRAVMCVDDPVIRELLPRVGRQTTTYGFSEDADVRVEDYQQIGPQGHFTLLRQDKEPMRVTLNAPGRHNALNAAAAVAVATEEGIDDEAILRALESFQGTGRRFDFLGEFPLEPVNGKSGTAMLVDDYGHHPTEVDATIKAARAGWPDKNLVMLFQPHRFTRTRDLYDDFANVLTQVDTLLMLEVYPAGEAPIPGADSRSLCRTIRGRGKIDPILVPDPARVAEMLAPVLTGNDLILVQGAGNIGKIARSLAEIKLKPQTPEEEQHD

Compound	relative enzymatic activity
NCC1OC(OC2C(N)CC(N)C(OC3OC(CO)C(O)C(N)C3O)C2O)C(N)CC1O (stereo not given)	1.11 ± 0.046
CN1CCN(c2cc3c(cc2F)c(=O)c(C(=O)O)cn3-c2ccc(F)cc2)CC1.Cl	0.9809 ± 0.0032
CC[C@@H]1OC(=O)[C@H](C)[C@@H](O[C@H]2C[C@@](C)(OC)[C@@H](O)[C@H](C)O2)[C@H](C)[C@@H](O[C@@H]2O[C@H](C)C[C@H](N(C)C)[C@H]2O)[C@](C)(O)C[C@@H](C)/C(=N\OCOCCOC)[C@H](C)[C@@H](O)[C@]1(C)O	0.962 ± 0.064
CCn1nc(C(=O)O)c(=O)c2cc3c(cc21)OCO3	1.01 ± 0.11
CN(C)C1C(O)=C(C(N)=O)C(=O)C2(O)C(O)=C3C(=O)c4c(O)ccc(Cl)c4C(O)C3CC12.Cl (stereo not given)	1.021 ± 0.0019
CCC1OC(=O)C(C)C(OC2CC(C)(OC)C(O)C(C)O2)C(C)C(OC2OC(C)CC(N(C)C)C2O)C(C)(O)CC(C)CN(C)C(C)C(O)C1(C)O (stereo not given)	0.998 ± 0.082
CO[C@@]12[C@@H]3N[C@@H]3CN1C1=C(C(=O)C(N)=C(C)C1=O)[C@@H]2COC(N)=O	1.08 ± 0.11
CC1COc2c(N3CCN(C)CC3)c(F)cc3c(=O)c(C(=O)O)cn1c23 (stereo not given)	0.983 ± 0.042
CON=C(C(=O)N[C@@H]1C(=O)N2C(C(=O)O)=C(CSc3nc(=O)c(O)nn3C)CS[C@H]12)c1csc(N)n1	0.751 ± 0.23
NC(=O)[C@@H]1C(=O)C[C@@H]2C[C@@H]3Cc4cccc(O)c4C(=O)[C@@H]3C(=O)[C@]2(O)C1=O	1.17 ± 0.092
COC1C=COC2(C)Oc3c(C)c(O)c4c(O)c(c(C=NN5CCN(C)CC5)c(O)c4c3C2=O)NC(=O)C(C)=CC=CC(C)C(O)C(C)C(O)C(C)C(OC(C)=O)C1C (stereo not given)	0.282 ± 0.059
COc1cc(Cc2cnc(N)nc2N)cc(OC)c1OC	1.03 ± 0.086
COC1(NC(=O)C(C(=O)[O-])c2ccc(O)cc2)C(=O)N2C(C(=O)[O-])=C(CSc3nnnn3C)COC21.[Na+].[Na+] (stereo not given)	1.03 ± 0.046
Cc1cc(C2CCCCC2)n(O)c(=O)c1.NCCO	1.18 ± 0.057
CCN1CCN(c2cc3c(cc2F)c(=O)c(C(=O)O)cn3C2CC2)CC1	0.8357 ± 0.0041
NC(C(=O)NC1C(=O)N2C(C(=O)O)=C(Cl)CSC12)c1ccccc1 (stereo not given)	0.944 ± 0.023
Cc1scc2c1N(C(=O)CN1CCN(C)CC1)c1ccccc1NC2=O.Cl	0.945 ± 0.037
CCC(C)CCCCC(=O)NC(CCN)C(=O)NC(C(=O)NC(CCN)C(=O)NC1CCNC(=O)C(C(C)O)NC(=O)C(CCN)NC(=O)C(CCN)NC(=O)C(CC(C)C)NC(=O)C(Cc2ccccc2)NC(=O)C(CCN)NC1=O)C(C)O.O=S(=O)(O)O (stereo not given)	0.986 ± 0.057
CON=C(C(=O)NC1C(=O)N2C(C(=O)O)=C(CSC(=O)c3ccco3)CSC12)c1csc(N)n1.Cl (stereo not given)	0.89 ± 0.22
CN(C)C1C(O)=C(C(N)=O)C(=O)C2(O)C(O)=C3C(=O)c4c(O)cccc4C(C)(O)C3CC12.Cl (stereo not given)	1.05 ± 0.039

Compound	relative enzymatic activity
CNC1C(O)C(NC)C2OC3(O)C(=O)CC(C)OC3OC2C1O.Cl.Cl (stereo not given)	0.914 ± 0.024
Cl.Cl.N=C(NCCCCCCNC(=N)NC(=N)Nc1ccc(Cl)cc1)NC(=N)Nc1ccc(Cl)cc1	0.901 ± 0.04
CCCCCCCCCCCCC[N+](C)(C)Cc1ccccc1.O.[Cl-]	0.556 ± 0.086
Cl.O=C1CC2(CCCC2)CC(=O)N1CCCCN1CCN(c2ncccn2)CC1	1.073 ± 0.0016
COC1(NC(=O)C2SC(=C(C(N)=O)C(=O)O)S2)C(=O)N2C(C(=O)O)=C(CSc3nnnn3C)CSC21 (stereo not given)	0.978 ± 0.098
CC1C(NC(=O)C(=NOC(C)(C)C(=O)O)c2csc(N)n2)C(=O)N1S(=O)(=O)O (stereo not given)	1.016 ± 0.0098
Oc1c(Cl)cc(Cl)c2cccnc12	0.928 ± 0.088
CCOC(=O)CCC(=O)O[C@H]1[C@H](O[C@@H]2[C@@H](C)[C@H](O[C@H]3C[C@@](C)(OC)[C@@H](O)[C@H](C)O3)[C@@H](C)C(=O)O[C@H](CC)[C@@](C)(O)[C@H](O)[C@@H](C)C(=O)[C@H](C)C[C@@]2(C)O)O[C@H](C)C[C@@H]1N(C)C	1.05 ± 0.026
CC1(C)S[C@@H]2[C@H](NC(=O)[C@H](NC(=O)N3CCNC3=O)c3ccccc3)C(=O)N2[C@H]1C(=O)O	0.907 ± 0.097
CCN1CCN(C(=O)NC(C(=O)NC2C(=O)N3C2SC(C)(C)C3C(=O)[O-])c2ccccc2)C(=O)C1=O.[Na+] (stereo not given)	0.951 ± 0.086
C=CC1=C(C(=O)O)N2C(=O)[C@@H](NC(=O)/C(=N/O)c3csc(N)n3)[C@H]2SC1	0.917 ± 0.017
C=C1c2cccc(O)c2C(=O)C2=C(O)C3(O)C(=O)C(C(N)=O)=C(O)C(N(C)C)C3C(O)C12.Cl (stereo not given)	1.079 ± 0.0059
NCC1OC(OC2C(N)CC(N)C(OC3OC(CO)C(O)C(N)C3O)C2O)C(N)C(O)C1O.O=S(=O)(O)O (stereo not given)	1.04 ± 0.018
O=C(NC(CO)C(O)c1ccc([N+](=O)[O-])cc1)C(Cl)Cl (stereo not given)	1.04 ± 0.033
CCCCCCCCCCCCC[N+](C)(C)Cc1ccccc1	0.106 ± 0.027
O=c1[nH]cc(F)c(=O)[nH]1	0.97 ± 0.074
O=C(NO)c1cn(-c2cccc(C(=O)N3CCC4(CC3)C(=O)NCN4c3ccccc3)c2)nn1	0.552 ± 0.15
CC1CCc2cc(F)cc3c(=O)c(C(=O)O)cn1c23 (stereo not given)	1.01 ± 0.053
CCN1CCN(C(=O)NC(C(=O)NC2C(=O)N3C(C(=O)O)=C(CSc4nnnn4C)CSC23)c2ccc(O)cc2)C(=O)C1=O (stereo not given)	0.942 ± 0.1
COC1C=COC2(C)Oc3c(C)c(O)c4c(O)c(c(C=NN5CCN(C6CCCC6)CC5)c(O)c4c3C2=O)NC(=O)C(C)=CC=CC(C)C(O)C(C)C(O)C(C)C(OC(C)=O)C1C (stereo not given)	0.182 ± 0.016
